In general, AC50 refers to the midpoint of the concentration-response curve, whichever way the signal moves.

Our source for the outcome and AC50 values is PubChem BioAssay (EPA / NIEHS).

The source made the active and inactive calls. How the source made its calls: active means hit-call score of the fitted dose curve at least 0.9, where 1 is the maximum; inactive means score below 0.9.

The assay deals with Aryl hydrocarbon receptor (Homo sapiens) (UniProt P35869). Nature of the assay: ATG_Ahr_CIS: Attagene CIS-FACTORIAL HepG2 Assay for human Aryl Hydrocarbon Receptor (Ahr) (AID 2282930). The following applies: HepG2 AhR cis-factorial reporter transcription; actives raise or lower the signal. How it is done: ATG_CIS is a cell-based, multiplexed-readout assay that uses HepG2, a human liver cell line, with measurements taken at 24 hours after chemical dosing in a 24-well plate.ATG_Ahr_CIS is one of 52 assay component(s) measured or calculated from the ATG_CIS assay. It is designed to make measurements of mRNA induction, a form of inducible reporter, as detected with fluorescence intensity signals by Reverse transcription polymerase chain reaction (RT-PCR) and Capillary electrophoresis technology.Data from the assay component ATG_Ahr_CIS was analyzed into 1 assay endpoint. This assay endpoint, ATG_Ahr_CIS, was analyzed with bidirectional fitting relative to DMSO as the negative control and baseline of activity. Using a type of inducible reporter, measures of mRNA for gain or loss-of-signal activity can be used to understand the reporter gene at the transcription factor-level as they relate to the gene AHR. Furthermore, this assay endpoint can be referred to as a primary readout, because this assay has produced multiple assay endpoints where this one serves a reporter gene function. To generalize the intended target to other relatable targets, this assay endpoint is annotated to the dna binding intended target family, where the subfamily is basic helix-loop-helix protein.
Sequence of Aryl hydrocarbon receptor (Homo sapiens) (P35869 whole entry, looked up): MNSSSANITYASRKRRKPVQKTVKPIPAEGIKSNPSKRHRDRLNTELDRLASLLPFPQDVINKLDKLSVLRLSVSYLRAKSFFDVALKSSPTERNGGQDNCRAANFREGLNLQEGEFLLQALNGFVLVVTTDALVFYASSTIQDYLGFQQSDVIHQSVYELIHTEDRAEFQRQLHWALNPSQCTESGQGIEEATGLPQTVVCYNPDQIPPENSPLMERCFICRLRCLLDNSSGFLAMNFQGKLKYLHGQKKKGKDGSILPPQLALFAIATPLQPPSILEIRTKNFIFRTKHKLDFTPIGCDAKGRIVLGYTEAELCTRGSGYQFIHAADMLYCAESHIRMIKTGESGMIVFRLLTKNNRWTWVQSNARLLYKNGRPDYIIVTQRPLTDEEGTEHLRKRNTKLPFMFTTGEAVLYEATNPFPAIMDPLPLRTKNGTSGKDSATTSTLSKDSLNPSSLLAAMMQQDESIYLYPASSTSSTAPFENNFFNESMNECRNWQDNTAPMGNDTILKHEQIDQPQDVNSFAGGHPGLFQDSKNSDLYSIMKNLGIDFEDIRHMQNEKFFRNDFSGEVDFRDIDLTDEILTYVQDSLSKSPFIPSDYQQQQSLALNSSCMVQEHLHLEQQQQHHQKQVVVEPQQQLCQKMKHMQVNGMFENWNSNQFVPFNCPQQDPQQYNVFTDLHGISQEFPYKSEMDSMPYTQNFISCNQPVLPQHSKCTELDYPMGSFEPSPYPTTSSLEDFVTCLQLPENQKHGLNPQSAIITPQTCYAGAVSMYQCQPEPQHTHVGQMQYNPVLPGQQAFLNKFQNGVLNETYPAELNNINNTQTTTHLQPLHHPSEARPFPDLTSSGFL
Human liver HepG2 cells are transiently transfected with multiple reporter transcription units (MRTUs) in 6-well plates using FuGene 6 reagent (Roche; 3 ml FuGene/1 mg DNA). The MRTU constructs are regulated by a cis-regulating element (promoter). […] A major difference between the CIS and TRANS system is that in CIS activities of endogenous TFs are measured, whereas the TRANS assay evaluates changes in activities of exogenous, chimeric NR-Gal4 proteins. […] At the end of 24 hour incubation, total RNA was isolated using TriZol reagent (Invitrogen). The isolated RNA is then reverse-transcribed using oligo(dT) primer and Mo-MLV reverse transcriptase (Invitrogen) with DNAse I (Ambion) treatment for 30 min. The one-tenth of the produced cDNA was amplified by PCR using Taq DNA polymerase (Invitrogen) and two reporter sequence-specific primers. The PCR products were fluorescently labeled by primer extension with 6-arboxyfluorescein (6-FAM) 5'-labeled reporter sequence-specific primer (2 min at 95 C, 20 s at 68 C and 10 min at 72 C) and these products were digested with 5U of HpaI (New England Biolabs) for 2h at 37 C. […] The raw capillary electrophoresis data was processed using Attagraph software (Attagene).
With `O=[N+]([O-])c1ccc(Cl)cc1`, the outcome was inactive.
Still for that read-out and setting: the same measure for `O=C(O)CCCc1ccc(N(CCCl)CCCl)cc1`: “inactive”.
On the same count and under the same terms, next, `S=c1[nH]c2ccccc2[nH]1`: “inactive”.
For the molecule `N#CCCCCC#N`, the molecule was called inactive.
Same read-out and setting: the same measure for `O=[N+]([O-])O.O=[N+]([O-])O.[Cd]`: “inactive”.
Turning to `CC(C)COP(=O)(OCC(C)C)OCC(C)C`, the AC50 was 73.3 µM (active).
Turning to `CN1C[C@H](C(=O)N[C@]2(C)O[C@@]3(O)[C@@H]4CCCN4C(=O)[C@H](Cc4ccccc4)N3C2=O)C=C2c3cccc4[nH]cc(c34)C[C@H]21`, the result was inactive.
Still for that read-out and setting: the same measure for `C[N+](C)(C)CC(=O)[O-]`: “inactive”; for `CCC(C)(C)O`: “inactive”.
On the same count and under the same terms, the same measure for `C=CC(=O)OC`: “inactive”.
Turning to `O=c1[nH]c(Cl)c(Cl)cc1Cl`, the AC50 was 13.8 µM (active).
On to `CCOP(O)OCC`, for which the outcome was inactive.
On the same count and under the same terms, the same measure for `ClCC(Cl)Cl`: “inactive”; for `O=C(CCN1CC1)OCC(CO)(COC(=O)CCN1CC1)COC(=O)CCN1CC1`: “inactive”.
On the same count and under the same terms, the same measure for `C[C@]12CC[C@H]3[C@@H](CC[C@@]45O[C@@H]4C(O)=C(C#N)C[C@]35C)[C@@H]1CC[C@@H]2O`: “inactive”; for `Cc1ccc(OP(=O)(Oc2ccc(C)cc2)Oc2ccc(C)cc2)cc1` (tested in a mixture with another compound): “inactive”.
On the same count and under the same terms, next, `Oc1ccc(Cl)cc1`: “inactive”.
With `Cc1ccc(C)c2ccccc12`, the AC50 was 27.7 µM (active).
In the case of `CN(N=O)c1ccccc1`, the call was inactive.
On the same count and under the same terms, next, `CC1(C)C(=O)NC(=O)NC1=O`: “inactive”; `[Cl-].[Cl-].[Cl-].[Yb+3]`: “inactive”; `Clc1ccc(-c2ccccc2)cc1`: “inactive”.
On the same count and under the same terms, the same measure for `CC(=O)/C=C/c1ccccc1`: “inactive”.
Consider `CCCCCCCCCCCCCCCC[N+](C)(C)C`, for which the AC50 was 35.5 µM (active).
Turning to `N#CCNCC#N`, the call was inactive.
On the same count and under the same terms, next, `O=C(O)c1cc[c]([Hg][Cl])cc1`: “inactive”; `O=C(CCl)c1ccccc1`: “inactive”; `COc1ncc(F)c2nc(S(=O)(=O)Nc3c(F)cccc3F)nn12`: “inactive”.
With `Nc1c(Cl)c(Cl)c(Cl)c(Cl)c1Cl`, the AC50 was 31.4 µM (active).
Take `C=CCc1ccc(OC(=O)Cc2ccccc2)c(OC)c1`: the molecule was called inactive.
Same read-out and setting: next, `N#Cc1cc(I)c(O)c(I)c1`: “inactive”; `CCCOC(=O)c1ccccc1C(=O)OCCC`: “inactive”; `BrCBr`: “inactive”.
On the same count and under the same terms, next, `CC(=O)C=Cc1ccccc1`: “inactive”; `O=C1Nc2ccc(Cl)cc2C(c2ccccc2)=NC1O` (stereo not given): “inactive”.
Still for that read-out and setting: the same measure for `CN(C)C(=O)C(c1ccccc1)c1ccccc1`: “inactive”.
As for `Cc1cc(C)c(C2=C(OC(=O)CC(C)(C)C)C3(CCCC3)OC2=O)c(C)c1`, the call was inactive.
On the same count and under the same terms, the same measure for `CCOP(=O)(OCC)Oc1ccc([N+](=O)[O-])cc1`: “inactive”; for `COC(C)(C)CCC[C@H](C)C/C=C/C(C)=C/C(=O)OC(C)C`: “inactive”.
In the case of `CCC(Br)(CC)C(=O)NC(N)=O`, the molecule was called inactive.
